According to PubChem BioAssay (NCI):
This is part of a sample that, as a whole, favours compounds with a hit. Of some 83,000 tested, about 20% had one in any assay.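 The endpoint reported here, percent growth, reads 100 for growth as untreated, 0 for no net growth and -100 for all cells dead.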 Active and inactive are the calls of the source. Rule for the calls: active = growth percent below 10; inactive = the rest.

tested on: HOP-62 NSCLC; test: NCI-60 one-dose screen, 48 h (100 = growth as untreated, 0 = no growth, -100 = all killed); settings: 10 µM unless noted

Row | SMILES | growth
1 | COC(=O)[C@@H]1CCCN1C(=O)[C@H]1CCCN1C(=O)[C@@H](Cc1c[nH]c2ccccc12)NC(=S)Nc1cc(C(F)(F)F)cc(C(F)(F)F)c1 | 65.2% (inactive)
2 | Cc1ccc(F)cc1NC(=O)c1cc(Cl)ccc1Nc1ccccc1 | 83.9% (inactive)
3 | CC1=C(C(=O)OCC2CCN(C(=O)OC(C)(C)C)CC2)[C@@H](c2cccc(C#N)c2)C2=C(CC(C)(C)CC2=O)N1 | 65.8% (inactive)
4 | CCCCCCc1cc2cc(-c3csc(/C=C/c4ccccc4)n3)c(=O)oc2cc1O | 34.9% (inactive)
5 | COc1ccc(Br)c(/C=C2\SC(=Nc3ccc(O)cc3)NC2=O)c1 | 96.2% (inactive)
6 | COc1ccc(Cn2c(Br)c3c(c2Br)-c2nc(N)sc2CC3)cc1 | 35.5% (inactive)
7 | COC(=O)c1cc2c(n1Cc1ccccc1)-c1oncc1CCC2 | 72.9% (inactive)
8 | CCOC(=O)c1sc(-c2ccc(OS(=O)(=O)c3ccccc3[N+](=O)[O-])c(C=O)c2)nc1C | 117% (inactive)
9 | Clc1ncccc1Nc1ccc2nnc(-c3ccncc3)n2n1 | 102% (inactive)
10 | O=C1NC(=O)C(=Cc2cn(Cc3cn(Cc4ccc(Cl)cc4Cl)nn3)c3ccccc23)C(=O)N1 | 94.3% (inactive)
11 | CCCCCCn1c(=N)n(CC(O)COc2cccc(C)c2)c2ccccc21 (stereo not drawn) | -74.6% (active)
12 | O=C(Nc1ncc(Cc2cccc(C(F)(F)F)c2)s1)C1COc2ccccc2O1 (stereo not drawn) | 92.1% (inactive)
13 | CN1C(=O)N(C)C2C1NN=c1s/c(=C\c3ccc([N+](=O)[O-])cc3)c(=O)n12 (stereo not drawn) | 68.9% (inactive)
14 | O=C(c1nc2ccccc2[nH]1)C1C(c2ccc(F)cc2)C2CC3CCCCC3N2[C@@]12C(=O)Nc1ccc(Cl)cc12 (stereo partly drawn) | 71.8% (inactive)
15 | COc1ccc(/C=C/C(=O)c2ccc3cc(OC)c(OC)cc3c2)cc1OC | 36% (inactive)
16 | O=c1oc2ccc(F)cc2c(=O)n1-c1ccc(Br)cc1F | -0.164% (active)
17 | COc1cc(/C=C2\CN(S(=O)(=O)c3ccccc3)C/C(=C\c3cc(CN4CCCC4)c(O)c(OC)c3)C2=O)cc(CN2CCCC2)c1O | -4.65% (active)
18 | CC(C)C[C@H](C(=O)N[C@@H](C)C(N)=O)N1CC=CCN(O)S1(=O)=O | 102% [5 µM] (inactive)
19 | CN(C)CCCNCc1ccc(-c2ccc(F)c(Cl)c2)o1 | 19.2% (inactive)
20 | O=c1oc2ccc(-c3ccc(F)cc3F)cc2c(=O)n1-c1cccc(C(F)(F)F)c1 | 3.5% (active)

Row | SMILES | growth
21 | O=C(N=Nc1c(O)[nH]c2ccccc12)c1oc2ccccc2c1CN1CCN(c2ccccc2)CC1 | 7.31% (active)
22 | O=C(Nc1ccc(Br)cc1F)c1cc(F)ccc1O | 2.13% (active)
23 | COc1cc(NC(=O)CCSc2nc3ccccc3c(=O)n2Cc2ccccc2)cc(OC)c1OC | 92.8% (inactive)
24 | O=C(Nc1ccc(I)cc1F)c1cc(F)ccc1O | -16.6% (active)
25 | COc1nccc2cc3c(=O)n4c(cc5ccccc54)c(=O)n3c12 | 82.3% (inactive)
26 | O=C(COc1cc(O)c2c(=O)cc(-c3ccccc3)oc2c1)Nc1ccccc1 | 101% (inactive)
27 | O=c1oc2ccc(-c3ccc(F)cc3F)cc2c(=O)n1-c1ccc(Cl)c(C(F)(F)F)c1 | 6.97% (active)
28 | CCN1CCN(c2cc(C)c3cc(NC(=O)c4ccc(OC)c(OC)c4)ccc3n2)CC1 | 50.7% (inactive)
29 | COc1ccc(Cn2c(Br)c3c(c2-c2cc(OC)c(OC)c(OC)c2)CCc2sc(NC(C)=O)nc2-3)cc1 | 60.3% (inactive)
30 | COc1ccccc1C(=O)O/N=C(\N)Cc1cccc2ccccc12 | 94.6% (inactive)
31 | O=C(Nc1ccc(Cl)cc1F)c1cc(I)ccc1O | 21.9% (inactive)
32 | O=C(O)CCC(=O)c1ccc(C2CCCCCC2)cc1 | 98.8% (inactive)
33 | CCCCOCc1cc(CN2CCN(C)CC2)c(O)c2ncccc12 | 32.9% (inactive)
34 | COC(=O)/C(CCC=C(C)C)=C1\[C@@H](OC(C)=O)C[C@@]2(C)[C@H]1C[C@@H](O)[C@H]1[C@@]3(C)CC[C@H](NCc4ccccc4)[C@@H](C)[C@@H]3CC[C@@]12C | 84% (inactive)
35 | O=C(NC1C(O)OC(CO)C(O)C1O)NS(=O)(=O)c1ccc(Cl)cc1 (stereo not drawn) | 92.9% (inactive)
36 | O=C(Nc1ccc(Br)cc1F)c1cc(Cl)ccc1O | -14% (active)
37 | CCOC(=O)c1c(C=O)nc2ccccc2c1/C=C/c1ccc(Cl)cc1 | 103% (inactive)
38 | COc1cccc2cc(N(C)c3nc(C)nc4ccsc34)ccc12 | 17.1% (inactive)
39 | COc1cc(/C=C/C(=O)c2c(C)nc3ccccc3c2/C=C/c2ccccc2)cc(OC)c1OC | 22.2% (inactive)

tested on: NCI-H460 lung; test: as above; settings: 10 µM unless noted

Row | SMILES | growth
40 | COC(=O)[C@@H]1CCCN1C(=O)[C@H]1CCCN1C(=O)[C@@H](Cc1c[nH]c2ccccc12)NC(=S)Nc1cc(C(F)(F)F)cc(C(F)(F)F)c1 | 16.2% (inactive)
41 | Cc1ccc(F)cc1NC(=O)c1cc(Cl)ccc1Nc1ccccc1 | 40.2% (inactive)
42 | CC1=C(C(=O)OCC2CCN(C(=O)OC(C)(C)C)CC2)[C@@H](c2cccc(C#N)c2)C2=C(CC(C)(C)CC2=O)N1 | 8.58% (active)
43 | CCCCCCc1cc2cc(-c3csc(/C=C/c4ccccc4)n3)c(=O)oc2cc1O | 17.7% (inactive)
44 | COc1ccc(Br)c(/C=C2\SC(=Nc3ccc(O)cc3)NC2=O)c1 | 102% (inactive)
45 | COc1ccc(Cn2c(Br)c3c(c2Br)-c2nc(N)sc2CC3)cc1 | 15.7% (inactive)
46 | COC(=O)c1cc2c(n1Cc1ccccc1)-c1oncc1CCC2 | 94.7% (inactive)
47 | CCOC(=O)c1sc(-c2ccc(OS(=O)(=O)c3ccccc3[N+](=O)[O-])c(C=O)c2)nc1C | 91.2% (inactive)
48 | Clc1ncccc1Nc1ccc2nnc(-c3ccncc3)n2n1 | 103% (inactive)
49 | O=C1NC(=O)C(=Cc2cn(Cc3cn(Cc4ccc(Cl)cc4Cl)nn3)c3ccccc23)C(=O)N1 | 51.7% (inactive)
50 | CCCCCCn1c(=N)n(CC(O)COc2cccc(C)c2)c2ccccc21 (stereo not drawn) | -68.1% (active)
51 | O=C(Nc1ncc(Cc2cccc(C(F)(F)F)c2)s1)C1COc2ccccc2O1 (stereo not drawn) | 97.7% (inactive)
52 | CN1C(=O)N(C)C2C1NN=c1s/c(=C\c3ccc([N+](=O)[O-])cc3)c(=O)n12 (stereo not drawn) | 32% (inactive)
53 | O=C(c1nc2ccccc2[nH]1)C1C(c2ccc(F)cc2)C2CC3CCCCC3N2[C@@]12C(=O)Nc1ccc(Cl)cc12 (stereo partly drawn) | 21.4% (inactive)
54 | COc1ccc(/C=C/C(=O)c2ccc3cc(OC)c(OC)cc3c2)cc1OC | 40.7% (inactive)
55 | O=c1oc2ccc(F)cc2c(=O)n1-c1ccc(Br)cc1F | 4.13% (active)
56 | COc1cc(/C=C2\CN(S(=O)(=O)c3ccccc3)C/C(=C\c3cc(CN4CCCC4)c(O)c(OC)c3)C2=O)cc(CN2CCCC2)c1O | -30.7% (active)
57 | CC(C)C[C@H](C(=O)N[C@@H](C)C(N)=O)N1CC=CCN(O)S1(=O)=O | 112% [5 µM] (inactive)
58 | CN(C)CCCNCc1ccc(-c2ccc(F)c(Cl)c2)o1 | -58.4% (active)
59 | O=c1oc2ccc(-c3ccc(F)cc3F)cc2c(=O)n1-c1cccc(C(F)(F)F)c1 | 4.14% (active)

Row | SMILES | growth
60 | O=C(N=Nc1c(O)[nH]c2ccccc12)c1oc2ccccc2c1CN1CCN(c2ccccc2)CC1 | -65.3% (active)
61 | O=C(Nc1ccc(Br)cc1F)c1cc(F)ccc1O | 3.38% (active)
62 | COc1cc(NC(=O)CCSc2nc3ccccc3c(=O)n2Cc2ccccc2)cc(OC)c1OC | 94.6% (inactive)
63 | O=C(Nc1ccc(I)cc1F)c1cc(F)ccc1O | 1.95% (active)
64 | COc1nccc2cc3c(=O)n4c(cc5ccccc54)c(=O)n3c12 | 103% (inactive)
65 | O=C(COc1cc(O)c2c(=O)cc(-c3ccccc3)oc2c1)Nc1ccccc1 | 61.6% (inactive)
66 | O=c1oc2ccc(-c3ccc(F)cc3F)cc2c(=O)n1-c1ccc(Cl)c(C(F)(F)F)c1 | 5.36% (active)
67 | CCN1CCN(c2cc(C)c3cc(NC(=O)c4ccc(OC)c(OC)c4)ccc3n2)CC1 | 25.4% (inactive)
68 | COc1ccc(Cn2c(Br)c3c(c2-c2cc(OC)c(OC)c(OC)c2)CCc2sc(NC(C)=O)nc2-3)cc1 | 31.2% (inactive)
69 | COc1ccccc1C(=O)O/N=C(\N)Cc1cccc2ccccc12 | 70.7% (inactive)
70 | O=C(Nc1ccc(Cl)cc1F)c1cc(I)ccc1O | 15.7% (inactive)
71 | O=C(O)CCC(=O)c1ccc(C2CCCCCC2)cc1 | 107% (inactive)
72 | CCCCOCc1cc(CN2CCN(C)CC2)c(O)c2ncccc12 | 21.9% (inactive)
73 | COC(=O)/C(CCC=C(C)C)=C1\[C@@H](OC(C)=O)C[C@@]2(C)[C@H]1C[C@@H](O)[C@H]1[C@@]3(C)CC[C@H](NCc4ccccc4)[C@@H](C)[C@@H]3CC[C@@]12C | 45.1% (inactive)
74 | O=C(NC1C(O)OC(CO)C(O)C1O)NS(=O)(=O)c1ccc(Cl)cc1 (stereo not drawn) | 104% (inactive)
75 | O=C(Nc1ccc(Br)cc1F)c1cc(Cl)ccc1O | 3.19% (active)
76 | CCOC(=O)c1c(C=O)nc2ccccc2c1/C=C/c1ccc(Cl)cc1 | 100% (inactive)
77 | COc1cccc2cc(N(C)c3nc(C)nc4ccsc34)ccc12 | 1.59% (active)
78 | COc1cc(/C=C/C(=O)c2c(C)nc3ccccc3c2/C=C/c2ccccc2)cc(OC)c1OC | -33.3% (active)
